# Source: PubChem BioAssay AID492997 (Johns Hopkins Ion Channel Center, 2010)
# About 2,000 (41%) of roughly 4,900 compounds were called active.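 Rule for the calls: active = thallium signal drop beyond 5 SD of the untreated control mean, on both duplicate plates; inactive = the rest.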 The set was probably picked from earlier hits. These entries were drawn from the full list.
# Assay: nonspecific activity without KCNK9 expression – cell-based, second counter screen, non-induced KCNK9-HEK293, counter-screen for KCNK9 inhibitor project, confirmation (AID 492997);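 for inhibition: plate controls were buffer only IC0 wells for no effect and SID17386958 at its maximal inhibitory level for full effect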
# Conditions: non-induced KCNK9-HEK293, FluxOR thallium flux, at 10 µM; active compounds read high
row,Structure (SMILES),inhibition
1,Cc1c(C(=O)Nc2ccccn2)oc2ccc(Br)cc12,29.5% (active)
2,COc1ccc(C2CC(c3cccs3)=Nc3ccccc3S2)cc1OC (stereo not drawn),33% (active)
3,COc1ccc(OC)c(-c2csc(-c3cccs3)n2)c1,26.5% (active)
4,Cc1ccc(Cn2ccc(NC(=O)c3cc(C(C)C)on3)n2)cc1,inactive
5,CC(C)(C)NC(=O)NC(=O)CN1CCC(Cc2ccccc2)CC1,inactive
6,O=C(COC(=O)/C(=C/c1cccs1)c1cccs1)NCc1ccccc1Cl,31% (active)
7,O=C1/C(=C/c2ccc(F)cc2)SC(=S)N1NS(=O)(=O)c1ccccc1,inactive
8,CCCCCCCCCCOC(=O)Cn1c(COc2cccc(OC)c2)[n+](C)c2ccccc21,28% (active)
9,COc1ccc(-c2oc(/N=C/N3CCCC3)c(C#N)c2-c2ccc(OC)cc2)cc1,inactive
10,Cc1ccc(C(=O)c2c(NC(=O)c3ccccc3)sc(C)c2C)cc1,inactive
11,COc1cccc(C(=O)NCCSc2ccc(Br)cc2)c1,inactive
12,Cc1ccc(C(=O)c2c(NC(=O)c3ccncc3)sc3c2CCCC3)cc1,inactive
13,COCCNc1cc(-c2ccccc2)nc2cc(-c3cccc(F)c3)nn12,30% (active)
14,O=S(=O)(Nc1cccc(Oc2ccc(Cl)cc2)n1)c1ccc(F)cc1,inactive
15,COc1cccc(CN(C)C(=O)CC23CC4CC(CC(C4)C2)C3)c1OC,inactive
16,CCCOc1ccc2c3c(c(=O)oc2c1OCCC)CCC3,48.5% (active)
17,O=C(Nc1ccc(Cl)c(Cl)c1)N1CC=C(c2ccccc2)CC1,inactive
18,O=C(COc1ccc(Cl)cc1Cl)N/N=C/c1ccccn1,inactive
19,CCOC(=O)C(C)n1cnc2scc(-c3ccc(C)c(C)c3)c2c1=O (stereo not drawn),inactive
20,COc1ccc(CCNc2ncnc3c2nnn3Cc2ccccc2)cc1,inactive
21,CCOc1ccccc1NC(=O)C1CCCN(S(=O)(=O)c2ccccc2)C1 (stereo not drawn),inactive

row,Structure (SMILES),inhibition
1,CCn1cnc2scc(-c3ccc(C)c(C)c3)c2c1=O,inactive
2,O=C(Cn1cc(C(=O)c2cccs2)c2ccccc21)NCc1cccs1,29.5% (active)
3,CCCSc1nc(NCc2ccco2)c2c3c(sc2n1)COC(C)(CC)C3 (stereo not drawn),38.5% (active)
4,Cc1cc(Oc2ccc(Cl)cc2)nc(SCC(=O)c2ccccc2)n1,28% (active)
5,Fc1cccc(Cl)c1CSc1ccc(-c2ccco2)nn1,32% (active)
6,COc1ccc(C(=O)C2CCCN(Cc3ccc4nonc4c3)C2)c(C)c1 (stereo not drawn),inactive
7,CCOC(=O)c1c(NC(=O)CSc2cn(CC)c3ccccc23)sc2c1CCC2,inactive
8,Cc1ccc(C)c(NC(=S)NNC(=S)Nc2ccc(C(C)C)cc2)c1,inactive
9,CC1(C)CC(N2CCN(C(c3ccccc3)c3ccccc3)CC2)=CC(=[N+]2CCCCC2)C1,36% (active)
10,CCC1(C)Cc2c(sc3[nH]c(=S)n(Cc4ccccc4)c(=O)c23)CO1 (stereo not drawn),inactive
11,CCc1nnc(NS(=O)(=O)c2ccc(NC(=S)NC(=O)/C=C/c3cccs3)cc2)s1,inactive
12,Clc1ccc(COn2c(-c3ccc(Cl)cc3Cl)nc3ncccc32)cc1,45% (active)
13,Cc1onc(-c2ccc(Cl)cc2)c1-c1ccnn1S(=O)(=O)c1ccc(Cl)cc1,46.5% (active)
14,O=C(COC(=O)c1ccccc1)Nc1ccccc1Sc1ccccc1,34.5% (active)
15,CCCCCn1c(=O)c(C(=O)OCC)c(Cl)c2ccccc21,40.5% (active)
16,O=C(NNc1ccccc1Cl)C(O)(c1cccc(C(F)(F)F)c1)c1cccc(C(F)(F)F)c1,inactive
17,CCC(c1nnnn1Cc1ccco1)N(CCc1ccccc1)Cc1cc2cccc(C)c2[nH]c1=O (stereo not drawn),33.5% (active)
18,CCCCC(=O)Nc1ccccc1N1CCN(c2ccc(F)cc2)CC1,43% (active)
19,c1ccc(C(c2ccccc2)N2CCN(Cc3nnnn3C3CCCCC3)CC2)cc1,29% (active)
20,Cc1csc(Nc2ccc(Cl)cc2)[n+]1-c1ccc(Cl)cc1,inactive
21,Clc1ccc(CSc2nnc(/C=C/c3ccccc3)o2)c(Cl)c1,inactive

row,Structure (SMILES),inhibition
1,CC(Oc1ccc2ccccc2c1)C(=O)NNC(=S)NC(=O)c1ccco1 (stereo not drawn),inactive
2,Cc1ncoc1C(=O)N1CCCC(C(=O)c2ccc3c4c(cccc24)CC3)C1 (stereo not drawn),inactive
3,FC(F)(F)c1cc(-c2ccco2)nc(NCc2ccc(Cl)cc2)n1,60.5% (active)
4,Oc1ccc(/C=N/Nc2nc(-c3ccccc3F)nc3ccccc23)c(O)c1,32% (active)
5,CCc1cccc(C)c1N(C(=O)Cn1c(CO)nc2ccccc21)C(C)COC (stereo not drawn),33% (active)
6,Cc1cccc(N(C)C(=O)CN2C(=O)COc3ccc(S(=O)(=O)N4CCCCCC4)cc32)c1,inactive
7,O=C(/C=C/NNC(=O)c1cccc(Br)c1)c1ccccc1,50% (active)
8,CCCCCCCCn1c2c(c(=N)c3c1CCC3)CCCC2,27% (active)
9,Cc1[nH][nH]c(=O)c1C(c1ccc(-c2ccc(Cl)cc2)o1)c1c(C)[nH][nH]c1=O,inactive
10,O=C(Nc1ccc(Br)c2cccnc12)c1ccc(Cn2cc([N+](=O)[O-])cn2)o1,31% (active)
11,CCOc1ccc(CN(Cc2ccco2)C(c2cccs2)c2nnnn2C(C)(C)C)cc1 (stereo not drawn),41% (active)
12,Cc1ccc(C(=O)/C=C/c2c(C)nn(-c3ccccc3)c2Cl)cc1,inactive
13,O=[N+]([O-])c1ccc(N2CCN(CC(O)COc3ccccc3)CC2)cc1 (stereo not drawn),inactive
14,COC(=O)c1sc(-c2ccc(C(C)(C)C)cc2)cc1NC(=O)/C=C/C(=O)O,inactive
15,O=C1CC(NNc2ccccc2)C(=O)N1c1cccc(Cl)c1 (stereo not drawn),inactive
16,CC1=NN(c2cccc(Cl)c2)C(=O)C12CC(C)=C(C)CS2 (stereo not drawn),40.5% (active)
17,CC1=C/C(=N\OS(=O)(=O)c2ccccc2)C=CC1=O,inactive
18,COc1cc(C2CC(=O)N3CN(Cc4ccccc4)CSC3=C2C#N)ccc1OCc1ccccc1 (stereo not drawn),inactive
19,CCCCN(CC)C(=O)C1CCCN(S(=O)(=O)c2cccc3nsnc23)C1 (stereo not drawn),inactive
20,CCCCn1ccnc1C(=O)c1cccc(S(=O)(=O)N2c3ccccc3CC2C)c1 (stereo not drawn),46.5% (active)
21,CCOC(=O)N1CCN(C(=O)COc2ccc3oc4c(c3c2)CCCC4)CC1,inactive
